Source: PubChem BioAssay
FBW7 act – FBW7 E3 ligase activators, primary screen, biochemical, AlphaScreen, human; AlphaScreen FBW7–phospho-cyclin E peptide binding, activator screen; hit rate 0.13% among 650,000; F-box/WD repeat-containing protein 7 (Homo sapiens), Q969H0; normalized activity (activation), % at 26.1 µM; AID 1259310, 2017; in the data active = normalized activity above about 1.9%;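 also: purified mutant Fbw7 with reduced substrate affinity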
GPR151 activ – activators of human GPR151, primary screen, cell-based, PathHunter beta-arrestin, luminescence | G-protein coupled receptor 151 (Homo sapiens), Q8TDV0 | PathHunter beta-arrestin GPR151 cells | activation, % at 11.2 µM | hit rate 1% among 650,000; in the data active = activation above about 4.9%;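 also: 0% = median of compound wells and 100% = cells with positive control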
MITF inh – MITF inhibitors, primary screen, biochemical, AlphaScreen, human; Microphthalmia-associated transcription factor (Homo sapiens), O75030; AlphaScreen MITF homodimerization, bead proximity signal; inhibition, % at 2.6 µM; hit rate 0.91% among 650,000; in the data active = inhibition above about 50%;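 also: 0% = vehicle wells with protein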
Target sequence (O75030 whole entry, looked up): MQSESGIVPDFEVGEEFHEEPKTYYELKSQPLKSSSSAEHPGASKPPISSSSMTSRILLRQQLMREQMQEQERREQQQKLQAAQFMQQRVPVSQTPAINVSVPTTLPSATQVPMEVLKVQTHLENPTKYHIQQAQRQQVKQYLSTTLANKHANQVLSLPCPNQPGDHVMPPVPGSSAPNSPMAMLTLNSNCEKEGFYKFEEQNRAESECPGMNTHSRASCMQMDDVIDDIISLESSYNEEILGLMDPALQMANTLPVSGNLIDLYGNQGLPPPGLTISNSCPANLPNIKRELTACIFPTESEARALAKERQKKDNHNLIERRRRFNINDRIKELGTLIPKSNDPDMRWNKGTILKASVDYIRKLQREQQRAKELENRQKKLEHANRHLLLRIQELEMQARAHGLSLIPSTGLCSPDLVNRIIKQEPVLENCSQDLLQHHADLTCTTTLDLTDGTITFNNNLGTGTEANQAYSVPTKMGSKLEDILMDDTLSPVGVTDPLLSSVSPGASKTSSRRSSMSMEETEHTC
TEAD-YAP block – TEAD-YAP interaction inhibition, primary screen, TEAD-YAP interaction inhibitor project, luminescence, HEK-TIYL cells; TEAD-Gal4/YAP UAS-luciferase luminescence; inhibition, % at 9.12 µM; hit rate 1.4% among 640,000; AID 1259422, 2018; in the data active = inhibition above about 32%;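 also: 0% = median of test compound wells and 100% = reference inhibitor wells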
* marks the source's active call; other numbers are inactive results; . = no result shown; ! = repeats disagree. Only some compounds are listed: those with a hit (about 3.5% of all), similar ones and a draw of the others.

SMILES	FBW7 act	GPR151 activ	MITF inh	TEAD-YAP block
O=C(Nc1onc2c1CCCC2)c1ccc2c(c1)OCO2	0	-9	6	65*
COc1ccc(Nc2cc(C)nc(-n3nc(C)cc3C)n2)c(OC)c1	-1	-1	-7	66*
O=C1CC(c2ccccc2)CC(O)=C1C=NCc1ccc2c(c1)OCO2 (centres undefined)	0	0	-7	38*
CC(=O)Nc1ccc(Nc2nc(N3CCc4ccccc4C3)nc3c2ncn3-c2ccsc2)cc1	0	-3	10	40*
O=C(CSc1nc2ccccc2c(=O)n1CCCN1CCCCC1)Nc1nccs1	0	1	5	42*
O=C(COC(=O)c1ccccc1Cl)Nc1ccccc1N1CCOCC1	0	0	-5	6
O=C(c1cccc(F)c1)N1CCN(Cc2ccccc2[N+](=O)[O-])CC1	0	-1	22	2
C=CCN1CCN(c2c(Cl)cccc2NC(=O)c2ccc([N+](=O)[O-])o2)CC1	0	2	1	-8
C/C(=N\NC(=O)c1ccc(CN2CCOCC2)cc1)c1ccccc1	1	1	2	1
Cc1ccn2cc(-c3ccc4ccccc4c3)nc2c1	0	-6	-5	63*
Cc1cccc(C(=O)Nc2ncc([N+](=O)[O-])s2)c1	0	-11	-5	55*
COc1ccc(CCNc2nc(Nc3cnccn3)nc3c2ncn3C(C)C)cc1	0	1	2	36*
CCc1cc(OCCN2CCNCC2)ccc1Cl	0	2	29	-3
CC(=O)N(C1=C(NCCO)C(=O)c2ccccc2C1=O)c1cccc(Br)c1	0	-4	0	86*
CCN(CC)c1nc(-c2ccc(C)cc2)nc2ccccc12	0	0	-15	-16
O=C1NC(=O)N(c2cccc(Cl)c2)C(=O)/C1=C/c1ccc(I)o1	0	0	67*	9
CCC(=O)N1CCCc2ccc(NS(=O)(=O)c3ccc(Cl)cc3)cc21	0	2	7	29
COC(=O)c1ccccc1NC(=O)COc1ccc(F)cc1	0	-2	0	3
COc1cc(N[C@@H](C)c2ccccc2)ncn1	0	0	-10	2
Nc1ccc(Br)cc1-c1n[nH]c(=S)[nH]c1=O	0	-2	1	-3
COc1ccc(CN2CCCCC2CO)c(OC)c1 (centres undefined)	0	-1	1	-8
O=C(NC1CCN(Cc2ccccc2)CC1)c1ccc2nc(N3CCN(Cc4ccc5c(c4)OCO5)CC3)sc2c1	0	1	6	44*
NC(=O)c1ccccc1N=Cc1cccc(Cl)c1Cl	1	-1	4	54*
CN1C(=O)/C(=C/c2cn(CC(=O)N3CCCC3)c3ccccc23)c2ccccc21	0	0	5	25
Fc1ccccc1N1CCN(Cc2cccnc2)CC1	0	0	46	7
SMILES	FBW7 act	GPR151 activ	MITF inh	TEAD-YAP block
Cc1ccc(NSc2ccccc2[N+](=O)[O-])cc1	0	1	4	56*
CCOc1cc2c(cc1OCC)C(c1cccc(I)c1)NCC2 (centres undefined)	0	1	10	2
Cc1csnc1NC(=O)c1c(N)nc2c(c1C(F)(F)F)OC1=C(CCC1)O2	0	1	6	96*
O=C1CN(C(=O)COC(=O)c2cc(-c3cccs3)nc3ccccc23)c2ccccc2N1	0	-1	55*	7
CC(C)n1cnc2c(Nc3ccc4c(c3)OCO4)nc(Nc3nccc4ccccc34)nc21	0	-1	5	36*
CC(=O)Nc1ccc2nc(-c3cc(C)ccc3C)[nH]c2c1	1	-1	16	46*
COC1C(O)CC(OC2CC(Oc3cc4cc5c(c(O)c4c(O)c3C)C(=O)[C@@H](OC3CC(OC4CC(OC6CC(C)(O)C(C)C(C)O6)C(O)C(C)O4)C(O)C(C)O3)[C@H]([C@H](OC)C(=O)[C@@H](O)[C@@H](C)O)C5)OC(C)C2OC(C)=O)OC1C (some centres undefined)	0	-1	3	96*
Clc1cccc(-c2cnn3c(N4CCOCC4)ccnc23)c1	0	-2	18	77*
O=C(CSc1cn(CCNC(=O)c2ccc(F)cc2)c2ccccc12)NCC1CCCO1 (centres undefined)	0	-1	6	10
CCOC(=O)C1CCN(C(=O)c2cc3c(=O)oc4ccccc4c3s2)CC1	0	1	-9	7
COc1ccc(C(=O)Nc2cc([N+](=O)[O-])ccc2OC)cc1	0	2	-11	1
CC(C)(C)n1nnnc1C(c1ccncc1)N1CCC(Cc2ccccc2)CC1 (centres undefined)	0	0	2	-15
Clc1ccc(-c2cc3c(nn2)Nc2ccccc2N3)cc1	0	-5	8	86*
CCOC(=O)CCCSc1nc(N)c2c3c(sc2n1)CCCC3	0	0	7	88*
Cc1cc(C)n(-c2cc(N/N=C/c3ccccc3O)ncn2)n1	-1	0	10	59*
CC(=N/O)/C(C)=N\NC(=O)c1ccccn1	0	-5	4	45*
Cc1cc(N2CCCC2)nc(Nc2ccc(NS(=O)(=O)c3cccc(F)c3)cc2)n1	0	-1	-3	54*
C=CCNC(=O)c1ccc2c(c1)OCO2	0	-2	11	7
CCN(Cc1ccccc1)S(=O)(=O)c1cc(C(=O)Nc2ccc(C)c(F)c2)ccc1F	0	2	-6	57*
CC1CCCN(C(=O)C2CCN(Cc3cccc(O)c3)CC2)C1 (centres undefined)	0	0	18	2
Cc1ccc2nc(-c3ccccc3)[nH]c2c1	0	-11	-1	51*
CCC/C(C)=C/Cc1c(O)c2c(c(C)c1OC)COC2=O	0	0	18	66*
COc1ccc(-c2noc(COc3cc(C)ccc3C)n2)cc1	0	2	-6	-3
O=[N+]([O-])c1ccc(CN2CCN(c3cccc(Cl)c3)CC2)o1	0	1	21	5
CC(C)N(CCNc1nc(Nc2ccc(-n3ccnc3)cc2)nc2c1ncn2-c1ccsc1)C(C)C	0	1	15	51*
O=S(=O)(Nc1c(Cl)c(Cl)c(O)c2ccccc12)c1ccccc1	0	0	-13	11
COc1cccc(CN2CCC(Nc3ccc(-c4cn[nH]c4C)cc3)C2)c1 (centres undefined)	0	-1	18	5
Cc1ccsc1C(=O)N1CCCC(CCC(=O)N(C)CCc2ccccn2)C1 (centres undefined)	0	1	3	4
C1=Nc2ccccc2SC(c2cccnc2)=C1	0	-11	-4	86*
